From the supplement of paper PMC9694430

How the values were obtained:
Experiment in all cases: thermal shift delta Tm vs DMSO control; higher = stronger stabilization (binding)
Details in all cases: 12.5 µM; protein concentration 2 µM
LOC_OS01G01410-cb001 = system: LOC_OS01G01410-cb001
Outline: (§1)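 Rice kinase domain constructs were expressed in E. coli, purified, and tested by differential scanning fluorimetry with compound added in DMSO. Each well of a 96-well plate held 19.5 μl of 2 μM kinase in 100 mM potassium phosphate pH 7.5, 150 mM NaCl, 10% glycerol and 5 × SYPRO Orange, and fluorescence was read from 25°C to 95°C at 0.05°C/s. The melting temperature shift is the mean of triplicates, taken against protein with DMSO alone after Boltzmann fitting.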

LOC_OS01G02750-cb003 = system: LOC_OS01G02750-cb003
Outline: as §1

LOC_OS01G10900-cb004 = system: LOC_OS01G10900-cb004
Outline: as §1

LOC_OS01G13800-cb001 = system: LOC_OS01G13800-cb001
Outline: as §1

LOC_OS01G14860-cb001 = system: LOC_OS01G14860-cb001
Outline: as §1

LOC_OS01G21960-cb002 = system: LOC_OS01G21960-cb002
Outline: as §1

LOC_OS01G39600-cb002 = system: LOC_OS01G39600-cb002
Outline: as §1

LOC_OS01G48390-cb002 = system: LOC_OS01G48390-cb002
Outline: as §1

LOC_OS01G51400-cb002 = system: LOC_OS01G51400-cb002
Outline: as §1

LOC_OS01G52050-cb004 = system: T1, LOC_OS01G52050-cb004
T1 sequence (whole entry): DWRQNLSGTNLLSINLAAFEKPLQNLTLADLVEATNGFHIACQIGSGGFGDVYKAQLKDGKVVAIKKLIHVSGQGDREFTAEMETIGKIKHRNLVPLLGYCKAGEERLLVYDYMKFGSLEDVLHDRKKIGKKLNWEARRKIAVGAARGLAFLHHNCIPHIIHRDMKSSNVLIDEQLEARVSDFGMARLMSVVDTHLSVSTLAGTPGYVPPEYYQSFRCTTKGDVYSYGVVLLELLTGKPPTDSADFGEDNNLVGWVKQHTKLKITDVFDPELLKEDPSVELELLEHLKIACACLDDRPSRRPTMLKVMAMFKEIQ
Outline: as §1

Row | SMILES | thermal shift delta Tm (LOC_OS01G01410-cb001) [°C] | thermal shift delta Tm (LOC_OS01G02750-cb003) [°C] | thermal shift delta Tm (LOC_OS01G10900-cb004) [°C] | thermal shift delta Tm (LOC_OS01G13800-cb001) [°C] | thermal shift delta Tm (LOC_OS01G14860-cb001) [°C] | thermal shift delta Tm (LOC_OS01G21960-cb002) [°C] | thermal shift delta Tm (LOC_OS01G39600-cb002) [°C] | thermal shift delta Tm (LOC_OS01G48390-cb002) [°C] | thermal shift delta Tm (LOC_OS01G51400-cb002) [°C] | thermal shift delta Tm (LOC_OS01G52050-cb004) [°C]
1 | CC1Oc2cc(cnc2N)-c2c(nn(C)c2C#N)CN(C)C(=O)c2ccc(F)cc21 (stereo not given) | 0.52 | 1.64 | 0.21 | -0.23 | 0.3 | -0.18 | -0.18 | 2.07 | 0.44 | 0.41
2 | Cc1c(C(=O)Nc2ccc(Oc3ccnc4[nH]cc(-c5ccccc5)c34)c(F)c2)c(=O)n(-c2ccc(F)cc2)n1C | 0.66 | 2.79 | 1.91 | 0.84 | 0.67 | 1.55 | 2.37 | 1.72 | 0.78 | 2.8
3 | CCNC(=O)C#Cc1ccc2c(C(=Nc3ccc(CN(C)C)cc3)c3ccccc3)c(O)[nH]c2c1 | 1.75 | 1.1 | 0.16 | -0.3 | 5.63 | 0.65 | 3.52 | 1.35 | -0.33 | 2.8
4 | COc1ccc(-c2nc(N3CCOCC3)c3sc(CN(C)c4ncc(C(=O)NO)cn4)cc3n2)cn1 | 0.62 | 1.67 | 0.67 | 0.23 | 0.42 | 0.88 | 0.28 | 0.53 | 0.43 | -0.17
5 | O=C(Nc1cccc(Nc2ncc(Br)c(NCCc3cnc[nH]3)n2)c1)N1CCCC1 | 5.28 | 2.32 | 0.86 | 0.31 | 4.24 | 3.16 | 7.21 | 4.8 | 1.21 | 11.9
6 | CNC(=O)Nc1ccc(-c2nc(N3CC4CCC(C3)O4)c3cnn(C4CCC5(CC4)OCCO5)c3n2)cc1 | 0.49 | 1.08 | 0.69 | 0.32 | 0.37 | 1.21 | -0.16 | 0.79 | 0.4 | 0.38
7 | Oc1cc(CNC(=S)/C=C/c2cc(O)c(O)c(Br)c2)cc(O)c1O | 4.72 | 1.04 | -0.23 | 4.09 | 2.93 | 5.85 | 0.87 | 0.74 | 1.58 | 1.78
8 | COc1cc2c(Nc3ccc(NC(=O)c4ccccc4)cc3)ncnc2cc1OCCCN1CCOCC1 | 2.69 | 0.98 | -0.03 | 0.65 | 0.52 | 0.26 | 1.98 | 0.89 | 0.34 | 0.94
9 | C=CC(=O)Nc1cc(Nc2nccc(-c3c[nH]c4ccccc34)n2)c(OC)cc1N(C)CCN(C)C | 0.92 | 0.98 | 0.33 | 0.08 | 0.37 | 0.6 | 0.12 | 0.83 | 0.34 | 0.96
10 | Cc1cc(Nc2cc(N)ncn2)c(=O)n2c1C(=O)NC21CCCCC1 | 0.09 | 0.56 | 3.66 | -0.03 | 1.91 | 0.49 | -0.58 | -0.04 | 0.24 | -0.14
11 | CC(C)(CCCCCC(O)CCCCCC(C)(C)C(=O)O)C(=O)O | 0.55 | 0.54 | 0.09 | 0.41 | -0.23 | 0.39 | -0.54 | 0.29 | 0.29 | 0.02
12 | COc1cc2ncnc(Nc3cccc(Cl)c3F)c2cc1OC(=O)N1CCN(C)C[C@H]1C | 0.74 | 0.31 | 0.52 | -0.2 | 0.07 | 0.37 | -0.74 | 0.45 | 0.35 | -0.17
13 | O=C(Nc1c[nH]nc1-c1nc2ccc(CN3CCOCC3)cc2[nH]1)NC1CC1 | 5.91 | 3.78 | 2.15 | -0.38 | 8.12 | 3.45 | 6.02 | 2.89 | 0.42 | 7.67
14 | O=C(c1cccc(Cl)c1F)N1CCN(Cc2cccc(Nc3nccs3)n2)CC1 | 0.64 | 0.86 | 0.24 | -0.45 | 4.28 | 0.14 | 2.61 | 1.3 | 0.25 | 4.36
15 | O=c1cc(N2CCOCC2)oc2c(-c3ccc4c(c3)OCCO4)csc12 | 0.37 | 2.36 | 3.38 | -0.36 | 2.26 | 0.76 | 0.21 | 1.47 | 0.47 | 4.58
16 | O=C(NOC[C@H](O)CO)c1ccc(F)c(F)c1Nc1ccc(I)cc1F | 1.23 | 0.99 | 0.49 | 0.45 | 0.5 | 0.89 | 0.66 | 0.89 | 0.22 | 0.59
17 | CCn1cc(-c2ccnc3[nH]c(-c4cccc(CN(C)C)c4)cc23)c(-c2ccc(NC(=O)N(C)C)cc2)n1 | 0.68 | 2.48 | 1.01 | 0.47 | 2.81 | 0.73 | 0.91 | 1.28 | 0.51 | 0.87
18 | CC[C@@H](N)CNc1ccnc(-c2cc(-c3cnn(C)c3)ccc2O)n1 | 0.15 | 2.58 | 0.85 | -0.28 | 2.58 | 2.15 | -0.05 | 1.98 | 0.28 | 1.98
19 | Cn1cc(-c2ccc3ncc(Cc4ccc5ncccc5c4)n3n2)cn1 | 0.75 | 0.95 | 6.36 | 0.22 | 0.23 | 0.62 | 0.86 | 1.24 | 0.47 | 0.62
20 | Nc1ncnc2c1c(-c1cnc3[nH]ccc3c1)nn2C1CCCC1 | 1.35 | 1.16 | 2.01 | 0.12 | 1.82 | 1.28 | 0.43 | 2.52 | 0.19 | 1.48
